In PubChem BioAssay (NCATS):
Results filed as inconclusive are left out. Calls of active or inactive are those of the source. Unless noted, calls come from the whole dose curve; as a rule, active = well fitted curve in the direction sought with a large enough effect; inconclusive = small, poorly fitted or top-dose-only effect, or another doubt; inactive = no such curve, though single readings can be large; an effect the other way counts as inactive or inconclusive.

Tests used:
[1] = qHTS for differential inhibitors of proliferation of Plasmodium falciparum line HB3 (AID 1886); conditions: Potency: Plasmodium falciparum HB3 proliferation inhibition;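 note: parasites grown with compound for 72 h before SYBR Green readout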
[2] = qHTS Assay for Modulators of Human Peripheral Myelin Protein 22 (PMP22) Expression/Activity (AID 1967; active = well fitted curve in the direction sought with a large enough effect in the signal ratio; the % refers to the signal ratio)
In short: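 MSC80 mouse Schwann cells stably carrying Pmp22 promoter–green click beetle luciferase plus EF-alpha–red luciferase control were dosed for 24h at 37 °C. Dual-colour luminescence was filter-overlap corrected; %Activity came from green/red ratio versus untreated cells.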

[3] = molecular target: Ferritin light chain (Equus caballus) (UniProt P02791); assay: qHTS Validation Assay for Identification of Novel General Anesthetics (AID 2323); note: series mostly up to about 77 µM
Chain of Ferritin light chain (Equus caballus) (P02791 2-175 limits assumed): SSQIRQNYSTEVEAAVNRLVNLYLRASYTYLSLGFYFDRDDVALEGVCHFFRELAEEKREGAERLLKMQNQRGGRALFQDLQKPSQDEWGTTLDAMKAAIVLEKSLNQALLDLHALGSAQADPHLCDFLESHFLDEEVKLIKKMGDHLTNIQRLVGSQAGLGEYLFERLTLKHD
In short: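 Competitive displacement of profluorescent 1-aminoanthracene (1-AMA, 50% saturated solution in PBS) from 10 uM horse-spleen apoferritin. Compounds incubated 10 min at room temperature; fluorescence read at 380 nm excitation/535 nm emission, normalized to free 1-AMA and complex, fitted with four-parameter Hill equation.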

[4] = molecular target: ATP-dependent DNA helicase Q1 (Homo sapiens) (UniProt P46063); assay: qHTS Validation Assay for Inhibitors of RecQ-Like Dna Helicase 1 (RECQ1) (AID 2353)
Chain of ATP-dependent DNA helicase Q1 (Homo sapiens) (P46063 whole entry, looked up): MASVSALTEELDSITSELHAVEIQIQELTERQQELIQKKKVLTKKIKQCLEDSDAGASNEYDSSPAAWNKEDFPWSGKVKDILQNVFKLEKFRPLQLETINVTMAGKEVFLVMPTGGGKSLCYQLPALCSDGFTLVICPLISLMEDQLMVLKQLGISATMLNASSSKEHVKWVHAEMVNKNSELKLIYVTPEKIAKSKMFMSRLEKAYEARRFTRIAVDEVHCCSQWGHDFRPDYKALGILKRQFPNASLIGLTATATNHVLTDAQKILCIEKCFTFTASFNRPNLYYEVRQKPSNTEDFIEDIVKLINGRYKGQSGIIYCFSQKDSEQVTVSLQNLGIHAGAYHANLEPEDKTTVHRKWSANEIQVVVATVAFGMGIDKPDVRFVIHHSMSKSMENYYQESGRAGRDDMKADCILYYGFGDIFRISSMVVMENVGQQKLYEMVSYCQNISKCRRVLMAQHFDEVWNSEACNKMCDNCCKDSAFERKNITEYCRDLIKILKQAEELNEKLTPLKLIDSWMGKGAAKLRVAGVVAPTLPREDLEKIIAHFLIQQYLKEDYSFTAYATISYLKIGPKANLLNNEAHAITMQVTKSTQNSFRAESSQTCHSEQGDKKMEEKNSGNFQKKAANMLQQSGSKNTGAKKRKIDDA
In short: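 50 nM RECQ1T1 preincubated 15 min with compound in Tris pH 8.0 buffer with MgCl2, DTT, Tween-20 and 2.5 ug/ml poly(dI-dC); started with 200 nM TAMRA/BHQ-2 forked duplex and 2 mM ATP. Unwinding read as fluorescence (525/598 nm), two reads 2 h apart.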

[5] = High Content Imaging Cell-Based qHTS for Inhibitors of the mTORC1 Signaling Pathway in MEF (Tsc2-/-, p53-/-) Cells (AID 2666);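 note: percent of cells scored positive for phospho-rpS6 Ser235/236 immunostaining by imaging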
In short: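 Phospho-rpS6 (Ser235/236) immunofluorescence, normalized and scored as % positive cells using rapamycin and DMSO controls, was read in empty-vector Tsc2-/-, p53-/- MEFs after 24 h compound exposure at 37 C; propidium iodide counted cells.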

[6] = High Content Imaging Cell-Based qHTS for Inhibitors of the mTORC1 Signaling Pathway in MEF Cells (AID 2667);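 note: Tsc2-/- p53-/- MEFs stably re-expressing wild-type Tsc2 exposed 24 h; series mostly up to about 38 µM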
In short: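 WT MEFs (Tsc2-/-, p53-/- re-expressing Tsc2), in DMEM + 10% FBS, were treated with compound for 24 h at 37 C. Cells were then fixed and stained for phospho-rpS6 Ser235/236 with propidium iodide as cell count. Values are % positive cells, with thresholds set against rapamycin-treated cells.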

[7] = Cytometry Cell-Based qHTS for Inhibitors of the mTORC1 Signaling Pathway in MEF cells (AID 2668);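 note: Tsc2-/- p53-/- mouse embryonic fibroblasts stably re-expressing wild-type Tsc2; percent cells positive for phospho-rpS6 Ser235/236 relative to propidium iodide stain; series mostly up to about 38 µM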
In short: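 WT MEFs (Tsc2-/-, p53-/- stably re-expressing WT Tsc2) in DMEM + 10% FBS received compounds 24 hrs after plating, for 24 hrs at 37 degree Celsius. Fixed cells stained with Alexa-488 anti-phospho-rpS6 Ser235/236 and propidium iodide; laser-scanning cytometry read-out.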

[8] = Validation screen for inhibitors of Lassa infection (AID 463096; calls by dose curve)
[9] = Validation screen for small molecules that induce DNA re-replication in MCF 10A normal breast cells (AID 463097); note: nearly all actives have a fitted effect of over 60% in size
In short: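 Readout: Hoechst nuclear fluorescence intensity, 405 ex / 500-530 em, by scanning plate imager; re-replication scored as increase in nuclei with elevated DNA content. Cells exposed to compound 48 hr, 37 C, 5% CO2 beforehand.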

[10] = molecular target: Ubiquitin carboxyl-terminal hydrolase 2 (Homo sapiens) (UniProt O75604); assay: qHTS Validation Assay for Inhibitors of Ubiquitin-specific Protease USP2a Using CHOP2 as the Reporter (AID 463106)
Chain of Ubiquitin carboxyl-terminal hydrolase 2 (Homo sapiens) (O75604 whole entry, looked up): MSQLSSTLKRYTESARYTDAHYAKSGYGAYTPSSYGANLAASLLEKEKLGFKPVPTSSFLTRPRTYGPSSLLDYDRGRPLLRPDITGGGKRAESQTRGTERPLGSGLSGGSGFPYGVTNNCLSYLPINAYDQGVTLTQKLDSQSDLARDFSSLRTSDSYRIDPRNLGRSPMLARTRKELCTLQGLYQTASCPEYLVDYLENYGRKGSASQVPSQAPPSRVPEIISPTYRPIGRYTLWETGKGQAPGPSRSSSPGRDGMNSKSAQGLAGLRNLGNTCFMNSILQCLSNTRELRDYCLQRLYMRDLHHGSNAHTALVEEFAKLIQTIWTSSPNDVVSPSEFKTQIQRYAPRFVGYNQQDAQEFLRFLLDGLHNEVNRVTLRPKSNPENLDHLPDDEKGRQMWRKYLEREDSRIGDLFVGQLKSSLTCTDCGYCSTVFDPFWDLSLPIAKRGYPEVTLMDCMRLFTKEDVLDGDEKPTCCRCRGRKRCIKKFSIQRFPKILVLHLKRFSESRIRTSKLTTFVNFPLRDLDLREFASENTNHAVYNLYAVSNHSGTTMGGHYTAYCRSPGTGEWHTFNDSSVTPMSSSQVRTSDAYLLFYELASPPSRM
In short: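 USP2 core (10 nM final) was preincubated with compound 30 min at RT in pH 8.0 Tris/CaCl2/beta-ME/CHAPS buffer. Ub-CHOP2 and reporter substrate (25 nM final each) were then added, with fluorescence (Ex 485/Em 531) read after 60 min. Data were normalized to NEM full inhibition and fitted to concentration-response curves.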

[11] = molecular target: DNA polymerase III PolC-type (Bacillus subtilis (strain 168)) (UniProt P13267); assay: qHTS Validation Assay for the Inhibitors of DNA Replication in Gram-Positive Bacteria (AID 485295);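 note: PicoGreen fluorescence of double-stranded DNA made on primed circular M13 template; series mostly up to about 57 µM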
In short: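 Reconstituted B. subtilis holoenzyme (Pol III, beta clamp, SSB, primase) was preincubated with compound at room temperature, then given single-stranded circular M13Gori plus dNTPs and NTPs. EDTA-containing PicoGreen stopped the reaction, and dsDNA product was read by fluorescence.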

[12] = molecular target: Tumor susceptibility gene 101 protein (Homo sapiens) (UniProt Q99816); assay: qHTS Validation Assay for Iinhibitors of HIV-1 Budding by Blocking the Interaction of PTAP/TSG101 (AID 485342; calls by dose curve)
Chain of Tumor susceptibility gene 101 protein (Homo sapiens) (Q99816 whole entry, looked up, the tested form may be a part): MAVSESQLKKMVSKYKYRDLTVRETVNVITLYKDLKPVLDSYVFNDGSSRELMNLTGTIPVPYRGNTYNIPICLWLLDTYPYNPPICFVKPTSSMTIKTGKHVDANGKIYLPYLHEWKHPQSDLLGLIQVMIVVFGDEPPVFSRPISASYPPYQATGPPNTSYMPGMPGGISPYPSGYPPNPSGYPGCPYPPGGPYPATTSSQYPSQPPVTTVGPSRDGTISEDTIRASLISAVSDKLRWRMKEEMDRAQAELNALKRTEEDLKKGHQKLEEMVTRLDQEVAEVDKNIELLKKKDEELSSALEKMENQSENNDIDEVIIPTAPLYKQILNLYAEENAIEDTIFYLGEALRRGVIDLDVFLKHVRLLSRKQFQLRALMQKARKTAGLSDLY
In short: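 Tsg101 binding domain (10 uM final) in pH 7.5 HEPES/NaCl/Tween 20/EDTA/TCEP buffer was mixed with pin-transferred compounds, then FITC-labeled PTAP peptide (50 nM final) was added; after 20 min at r.t., fluorescence polarization was read.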

[13] = qHTS Validation Assay to Find Inhibitors of Chronic Active B-Cell Receptor Signaling (AID 485345; active = well fitted curve in the direction sought with a large enough effect in the main read-out, with a control signal flat, not every such curve was filed as active)
In short: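 TMD8 ABC-DLBCL cells stably carrying doxycycline-inducible IkappaBalpha–green luciferase fusion plus unfused red luciferase; compounds 46 uM to 3 nM, 4 h at 37C with doxycycline. Corrected green/red luminescence ratio normalized to 10 uM MG-132 and basal cell wells; curves fitted.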

[14] = molecular target: Beta-2 adrenergic receptor (Homo sapiens) (UniProt P07550); assay: qHTS validation assay of beta-arrestin-biased ligands of beta2-adrenergic receptor (AID 485366)
Chain of Beta-2 adrenergic receptor (Homo sapiens) (P07550 whole entry, looked up): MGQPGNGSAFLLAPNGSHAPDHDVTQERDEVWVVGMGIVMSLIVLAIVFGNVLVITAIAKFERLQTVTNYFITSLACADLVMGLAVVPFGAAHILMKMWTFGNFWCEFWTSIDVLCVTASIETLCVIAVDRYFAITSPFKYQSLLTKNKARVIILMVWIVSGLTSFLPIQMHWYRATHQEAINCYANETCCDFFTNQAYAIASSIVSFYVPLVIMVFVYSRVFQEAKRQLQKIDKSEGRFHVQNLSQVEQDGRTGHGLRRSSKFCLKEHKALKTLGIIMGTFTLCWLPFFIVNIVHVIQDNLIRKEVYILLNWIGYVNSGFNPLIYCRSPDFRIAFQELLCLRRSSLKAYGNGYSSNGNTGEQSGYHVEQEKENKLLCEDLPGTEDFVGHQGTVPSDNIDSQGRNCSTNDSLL
In short: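 Luminescence from a tTA-responsive luciferase, induced when recombinant beta-arrestin is recruited to recombinant beta2-AR, served as the agonism signal. Cells were exposed to compound for 18 hr at 37 degrees C; titrations spanned up to 46 microM.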

[15] = molecular target: RecQ-like DNA helicase BLM (Homo sapiens) (UniProt P54132); assay: qHTS Validation Assay for Inhibitors of Bloom's syndrome helicase (BLM) (AID 2364)
Chain of RecQ-like DNA helicase BLM (Homo sapiens) (P54132 whole entry, looked up): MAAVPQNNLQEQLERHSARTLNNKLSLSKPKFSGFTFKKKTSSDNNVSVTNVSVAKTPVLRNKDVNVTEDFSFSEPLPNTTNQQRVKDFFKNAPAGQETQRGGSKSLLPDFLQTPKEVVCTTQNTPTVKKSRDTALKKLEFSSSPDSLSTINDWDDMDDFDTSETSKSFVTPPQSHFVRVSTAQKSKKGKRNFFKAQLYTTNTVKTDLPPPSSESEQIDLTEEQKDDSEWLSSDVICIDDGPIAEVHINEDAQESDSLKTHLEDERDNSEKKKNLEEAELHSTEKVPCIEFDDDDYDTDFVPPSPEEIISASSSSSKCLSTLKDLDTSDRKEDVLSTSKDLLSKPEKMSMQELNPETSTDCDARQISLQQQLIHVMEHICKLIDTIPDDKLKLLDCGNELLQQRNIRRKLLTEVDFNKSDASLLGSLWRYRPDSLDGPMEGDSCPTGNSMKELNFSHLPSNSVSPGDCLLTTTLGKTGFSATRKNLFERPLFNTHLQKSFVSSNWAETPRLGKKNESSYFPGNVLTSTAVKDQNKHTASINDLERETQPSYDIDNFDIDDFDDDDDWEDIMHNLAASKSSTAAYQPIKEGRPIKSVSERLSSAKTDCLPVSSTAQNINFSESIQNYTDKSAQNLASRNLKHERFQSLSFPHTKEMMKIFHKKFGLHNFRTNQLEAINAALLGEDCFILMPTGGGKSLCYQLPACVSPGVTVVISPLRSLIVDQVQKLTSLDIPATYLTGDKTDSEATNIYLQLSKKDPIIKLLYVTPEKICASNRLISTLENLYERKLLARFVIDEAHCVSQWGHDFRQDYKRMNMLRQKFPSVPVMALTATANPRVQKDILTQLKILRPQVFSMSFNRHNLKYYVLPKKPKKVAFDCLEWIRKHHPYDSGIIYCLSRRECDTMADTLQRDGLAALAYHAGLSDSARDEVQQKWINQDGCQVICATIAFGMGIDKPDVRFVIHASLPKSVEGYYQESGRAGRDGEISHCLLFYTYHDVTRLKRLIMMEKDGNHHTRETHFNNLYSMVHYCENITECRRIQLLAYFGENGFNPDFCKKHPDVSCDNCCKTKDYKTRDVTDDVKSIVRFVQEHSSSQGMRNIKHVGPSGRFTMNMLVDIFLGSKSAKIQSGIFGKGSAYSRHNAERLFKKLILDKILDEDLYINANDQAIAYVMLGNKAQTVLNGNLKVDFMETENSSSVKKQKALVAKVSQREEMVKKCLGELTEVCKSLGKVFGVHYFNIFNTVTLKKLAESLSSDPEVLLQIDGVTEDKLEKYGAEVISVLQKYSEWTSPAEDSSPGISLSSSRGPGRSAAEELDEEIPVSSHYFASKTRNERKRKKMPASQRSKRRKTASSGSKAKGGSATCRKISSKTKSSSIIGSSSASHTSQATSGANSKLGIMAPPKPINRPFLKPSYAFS
In short: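 50 nM BLM preincubated 15 min at room temperature with compound in pH 8.0 Tris buffer containing 2.5 ug/ml poly(dI-dC); started with 200 nM TAMRA/BHQ-2 forked duplex and 2 mM ATP (final). Unwinding read as TAMRA fluorescence increase, two reads 2 h apart.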

[16] = molecular target: ATP-dependent 6-phosphofructokinase (Trypanosoma brucei brucei) (UniProt O15648); assay: qHTS Validation Assay to Find Inhibitors of T. brucei phosphofructokinase (AID 485368)
Chain of ATP-dependent 6-phosphofructokinase (Trypanosoma brucei brucei) (O15648 whole entry, looked up): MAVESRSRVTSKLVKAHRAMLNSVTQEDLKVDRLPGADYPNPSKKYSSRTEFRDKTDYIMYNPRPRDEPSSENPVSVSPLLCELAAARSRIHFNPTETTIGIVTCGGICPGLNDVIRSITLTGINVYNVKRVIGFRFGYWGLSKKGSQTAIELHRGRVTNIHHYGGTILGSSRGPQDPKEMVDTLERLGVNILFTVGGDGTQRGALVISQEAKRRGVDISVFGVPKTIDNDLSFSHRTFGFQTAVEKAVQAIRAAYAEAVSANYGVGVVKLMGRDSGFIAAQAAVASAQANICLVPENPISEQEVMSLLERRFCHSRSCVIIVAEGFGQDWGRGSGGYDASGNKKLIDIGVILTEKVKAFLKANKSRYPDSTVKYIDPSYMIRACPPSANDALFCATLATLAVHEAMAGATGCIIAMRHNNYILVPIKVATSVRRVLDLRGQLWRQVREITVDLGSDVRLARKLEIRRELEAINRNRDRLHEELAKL
In short: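 Activity was normalized between 1x (1.25 nM) PFK wells as no inhibition and enzyme-free wells as full inhibition, from luminescence after ADP-Glo detection of ADP made from 0.5 mM F6P and 0.1 mM ATP over 45 min.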

[17] = Cytometric Cell-Based qHTS for Inhibitors of the mTORC1 Signaling Pathway in MEF (Tsc2-/-, p53-/-) Cells (AID 2660);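 note: percent of cells above a phospho-rpS6 to PI ratio cutoff in each well; series mostly up to about 38 µM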
In short: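 Percent of cells positive for normalized phospho-S6 staining is reported, with the cutoff set from rapamycin (7.5 nM) versus DMSO wells. Tsc2-/-, p53-/- MEFs received compound for 24 hrs.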

Measured: Potency

CCCN(CCC)C1Cc2cc(OC)c(OC)cc2C1
inactive: [1] | [2] | [3] | [4] | [5] | [6] | [7] | [8] | [9] | [10] | [11] | [12] | [13] | [14]

CCCN1CCCC2Cc3[nH]ncc3CC21 (centres undefined)
inactive: [1] | [2] | [3] | [4] | [8] | [9]

NNC(N)=O
inactive: [1] | [2] | [3] | [4] | [15] | [6] | [7] | [8] | [9] | [10] | [11] | [13] | [14] | [16]

NCCc1c[nH]c2ccc(C(N)=O)cc12
inactive: [1] | [2] | [3] | [4] | [15] | [17] | [5] | [6] | [7] | [8] | [9] | [10] | [11] | [12] | [13] | [14] | [16]

CC(N)c1cccc(Cl)c1Cl (centres undefined)
inactive: [1] | [2] | [4] | [15] | [17] | [5] | [6] | [8] | [9] | [10] | [11] | [12] | [13]

O=P(O)(O)C(Cl)(Cl)P(=O)(O)O
inactive: [1] | [2] | [3] | [4] | [15] | [8] | [9]

C[C@@H]1O[C@H](C[N+](C)(C)C)CS1
inactive: [1] | [2] | [3] | [4] | [15] | [17] | [5] | [6] | [7] | [8] | [9] | [10] | [11] | [12] | [13] | [14] | [16]

N[C@@H](Cn1oc(=O)[nH]c1=O)C(=O)O
inactive: [1] | [2] | [3] | [4] | [17] | [5] | [6] | [7] | [9] | [10] | [11] | [13] | [14] | [16]

NC(C(=O)O)c1cc(=O)[nH]o1 (centres undefined)
inactive: [1] | [2] | [3] | [4] | [15] | [17] | [5] | [6] | [7] | [8] | [9] | [10] | [11] | [12] | [13] | [14] | [16]
